The list is not random: actives were taken first. Their share in the collection is about 2.3%.
M1 PAM: potentiates human M1 receptor response to acetylcholine; CHO-K1 hM1, Fluo-8 calcium fluorescence, ACh EC20; 0% = ACh EC20, 100% = maximal ACh; activation, % at 3 µM; hit rate 0.088% among 360,000; AID 588819; in the data active = activation above about 19%, passing the limit was not always enough
Target sequence (P11229 whole entry, looked up): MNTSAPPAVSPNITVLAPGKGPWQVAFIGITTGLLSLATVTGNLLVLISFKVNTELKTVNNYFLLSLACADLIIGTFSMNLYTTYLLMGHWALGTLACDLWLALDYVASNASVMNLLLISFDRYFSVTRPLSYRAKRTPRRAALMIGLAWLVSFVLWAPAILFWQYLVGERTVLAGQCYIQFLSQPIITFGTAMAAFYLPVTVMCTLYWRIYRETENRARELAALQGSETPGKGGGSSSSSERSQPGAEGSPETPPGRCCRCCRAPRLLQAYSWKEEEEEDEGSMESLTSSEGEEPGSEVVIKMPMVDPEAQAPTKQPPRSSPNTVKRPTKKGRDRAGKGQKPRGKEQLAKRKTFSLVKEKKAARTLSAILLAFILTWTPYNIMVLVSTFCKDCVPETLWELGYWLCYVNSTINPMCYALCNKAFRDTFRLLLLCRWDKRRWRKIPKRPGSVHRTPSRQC
M1 ag: agonists of human M1 muscarinic receptor; CHO-K1 hM1, Fluo-8 calcium fluorescence, agonist mode; 0% DMSO, 100% acetylcholine EC100; activation, % at 3 µM; P11229; hit rate 0.33% among 360,000;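 active = activation above the run's mean compound activation plus 3 SD, cut at about 16% in these data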;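 note: peak over basal fluorescence ratio within a 140 s kinetic read after compound addition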
CHO-K1 Ca ag: M1 agonist counterscreen hit in parental CHO-K1 cells; hit rate 0.48% among 360,000; AID 602248; Fluo-8 calcium fluorescence; scaled to maximal ATP response, vehicle zero; activation, % at 3 µM; in the data active = activation above about 15%;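 note: untransfected CHO-K1 host cells lacking M1 receptor as counterscreen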
CHO-K1 Ca antag: nonselective inhibitor or artifact in parental CHO-K1 cells. ATP-induced calcium, Fluo-8 fluorescence. inhibition, % at 3 µM. hit rate 0.6% among 360,000. AID 602250;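 active = inhibition above a per-plate cutoff, the plate's mean sample inhibition plus 3 SD, cut at about 24% in these data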;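 note: 0% = DMSO plus EC80 ATP and 100% = DMSO alone without ATP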
M1 PAM parental: counter-screen for M1 PAMs: effect in parental CHO-K1 cells; activation, % at 3 µM; ATP EC20, Fluo-8 calcium fluorescence; 0% at ATP EC20, 100% at ATP max; hit rate 0.02% among 360,000;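 active = activation above the run cutoff, the mean activation of all test compounds plus 3 SD, cut at about 40% in these data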;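 note: peak over basal fluorescence ratio in a 140 s read after ATP addition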
CHRM1 antagonist: antagonists of human M1 muscarinic receptor; P11229; CHO-K1 hM1, Fluo-8 calcium fluorescence, ACh EC80 antagonist; inhibition, % at 3 µM; hit rate 1.3% among 360,000;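 active = percent inhibition above its own plate's cutoff, namely the mean of that plate's compound wells plus 3 SD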;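 note: peak over basal fluorescence ratio during 140 s after agonist addition; 0% = ACh EC80 plus DMSO and 100% = DMSO alone without agonist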
Numbers without * were called inactive.

SMILES	M1 PAM	M1 ag	CHO-K1 Ca ag	CHO-K1 Ca antag	M1 PAM parental	CHRM1 antagonist
CCC(C)NCCOCCOc1ccc(Cl)cc1Br (centres undefined)	-22	-7	1	16	-9	42*
CC(C(=O)Nc1ccc(OCc2ccccc2)cc1)N1CCCC1 (centres undefined)	-24	-8	1	0	-13	49*
O=C1CC(c2ccccc2)CC(O)=C1C=NCCN1CCNCC1 (centres undefined)	-7	10	0	-3	14	25*
CC(NC(=O)c1ccncc1)C(c1cccs1)N1CCOCC1 (centres undefined)	10	5	1	-18	21	-11
CC1CCCN(CCCNC(=O)c2ccc(CS(=O)(=O)c3c(Cl)cccc3Cl)o2)C1 (centres undefined)	-21	-5	1	-10	3	57*
CCc1ccc(N(C(=O)c2ccoc2C)C(C(=O)NC2CCCC2)c2ccc(OC)cc2)cc1 (centres undefined)	-8	-6	-1	28*	-14	16
O=C(NCCCN1CCCC1)c1ccc2c(Cl)c3c(nc2c1)CCCC3	-10	-10	0	-5	23	-2
CC(C)C[C@@H]1CN=C(N)N1C[C@@H]1CCCN1C[C@H](C)N1C[C@@H](Cc2ccccc2)N(CCc2ccc(Cl)c(Cl)c2)C1=N	-22	-8	0	-13	10	13
Cc1ccc(C)c(C(=O)CCC(=O)Nc2ccc(F)cc2)c1	10	1	0	-6	16	-9
CCc1cccc(C)c1NC(=O)CN1C(=O)NC(C)(CCC(C)C)C1=O (centres undefined)	5	-2	3	-15	23	-5
COCOCCn1cc(CN2CCS(=O)(=O)N(Cc3ccc(-c4ccc(Cl)nc4)cc3)C(C(C)C)C2=O)nn1 (centres undefined)	5	-4	1	-13	17	-3
O=C(N/N=C/c1ccc(Cl)cc1)c1ccc2nc[nH]c2c1	-14	0	5	5	-4	29*
O=C(NCCc1ccc(F)cc1)C(=O)NCC1CCCN1S(=O)(=O)c1ccccc1 (centres undefined)	-7	2	10	11	-9	27*
CCCCNC(=S)NC(=O)c1ccc([N+](=O)[O-])cc1	0	-5	0	-9	5	-4
CCN(CC)CCCNC(=O)CNC(=O)c1nn(-c2ccc(OC)cc2OC)c(=O)c2ccccc12	8	-2	1	-17	28	-15
CC1CCCN(S(=O)(=O)c2ccc(NC(=O)CN3CCN(C)CC3)cc2)C1 (centres undefined)	-19	-6	0	7	-2	22*
CC1(C)CCc2cc(S(=O)(=O)N3CCN(S(=O)(=O)c4c(F)cccc4F)CC3)ccc2O1	11	-3	0	-12	3	-8
O=C(c1ccccc1)C(Nc1ccccn1)c1ccccc1 (centres undefined)	-24	-8	0	14	-22	35*
CCOC(=O)c1c(-c2ccccc2Cl)cn2ccccc12	-9	-6	1	100*	10	1
N#Cc1ccsc1NC(=O)CN(Cc1ccccc1)Cc1ccccc1	9	-8	1	-19	44*	-8
CCNc1nc(CN2CCCCC2)nc2scc(-c3ccccc3)c12	-30	-11	2	8	9	65*
O=C(C[n+]1ccccc1)c1ccc(NC(=O)c2ccccc2)cc1	2	-9	0	-17	23	2
O=C(NC1CCS(=O)(=O)C1)c1ccc(N2CCCCC2)c([N+](=O)[O-])c1 (centres undefined)	-6	-1	1	-5	-17	15
Cc1ccc(S(=O)(=O)N2CCCCC2)cc1NC(=O)COC(=O)c1cccn1C	10	-2	2	3	12	-11
CCOc1ccccc1N1CC(C(=O)Nc2cc(Cl)ccc2-n2cncn2)CC1=O (centres undefined)	8	-2	2	-13	12	-10
SMILES	M1 PAM	M1 ag	CHO-K1 Ca ag	CHO-K1 Ca antag	M1 PAM parental	CHRM1 antagonist
O=C(/C=C1\NC2(CCCC2)Cc2ccccc21)C(=O)N/N=C/c1ccccc1O	8	-4	0	1	8	-11
CC(=O)c1ccccc1OCCOc1ccccc1C(C)=O	-27	-7	2	-5	7	39*
O=C(OCc1ccccc1)N1C=CCC[C@@H]1c1c(Cl)cccc1Br	-13	-7	0	21	-8	17
CC(=O)Nc1ccc(NC(=O)CSc2nnc3ccc(-c4cccnc4)nn23)cc1	-8	-1	0	4	-14	20*
C[C@H]1CN([C@@H](C)CO)C(=O)c2cc(-c3ccccc3F)cnc2O[C@@H]1CN(C)C(=O)NC1CCCCC1	0	-6	0	-2	10	-12
COc1cc(/C=C/C(=O)OCC(=O)N2c3ccccc3NC(=O)C2(C)C)cc(OC)c1OC	-13	0	9	-8	7	33*
Cc1cccc(N2CC(C(=O)Nc3nnc(SCC(=O)N4CCOCC4)s3)CC2=O)c1 (centres undefined)	6	-1	0	4	-10	-6
C[C@H](CO)N1C[C@H](C)[C@@H](CN(C)S(=O)(=O)c2ccc(Oc3ccccc3)nc2)OCc2cn(nn2)CCCC1=O	15	-5	0	-8	9	-16
CC1CCCN(CCOCCOc2ccc(Cl)cc2Br)C1 (centres undefined)	-23	-7	2	-7	14	66*
CN1CCN(c2ccc(C(F)(F)F)cc2NC(=O)Nc2ccccc2)CC1	0	-1	21*	17	6	6
CC1C(=O)N(Cc2cn(CCC3OCCCO3)nn2)CCS(=O)(=O)N1Cc1ccc(-c2ccc(Cl)c(Cl)c2)cc1 (centres undefined)	-16	1	10	8	-7	31*
CCN(CC)CCOC(=O)C1(c2ccc([N+](=O)[O-])cc2)CCCC1	-26	-5	0	-6	8	96*
Cc1cc(NC(=O)CS(=O)(=O)c2cn(Cc3cccc(C(F)(F)F)c3)c3ccccc23)no1	7	18*	4	-5	4	-8
Cc1ccccc1CSc1nnc(-c2ccncc2)o1	-12	-6	24*	3	2	11
O=c1/c(=C/c2cccc3ccccc23)sc2ncnn12	1	-2	0	28*	-8	17
O=C(COC(=O)c1cccc(Cl)c1)NCCN1C(=O)CSC1=O	-2	-5	0	-10	9	-4
O=C(NC(=S)Nc1cccc([N+](=O)[O-])c1)C1CCCCC1	-2	-4	0	-12	5	-6
CC(C)NC(=O)N1CC(c2ccccc2)C(c2ccc(Cl)cc2)=N1 (centres undefined)	-23	-10	0	-3	-5	35*
CCOC(=O)C1CCN(C2CCN(Cc3nc(-c4ccccc4)no3)CC2)CC1	0	-13	1	5	-2	-6
Cc1ccc(CSc2cc(C)[nH]c(=O)n2)cc1	-8	-1	0	11	-4	19
Cc1cc(NC(=O)c2cnn3c(C(F)(F)F)cc(-c4ccccc4)nc23)no1	-17	-10	1	-5	-12	33*

Assay outcomes (PubChem)
